# Assay outcomes from PubChem.
# Only some compounds are listed: those with a hit (about 2.6% of all), similar ones and a draw of the others.
# CCT chaperon mod: High-Throughput Screening for Modulators of Cytosolic Chaperonin Activity; actives 0.3% (n = 360,000); activity change, % (no concentration beside the values), hits read low; AID 651819, 2012; purified chaperonin ATPase assay, HTRF ADP detection, 30 min; in the data active = activity change below about -30%; also: % is scaled to controls: 0 for no effect and ±100 for the full control effect
#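 ATPase activity: ADP formed was measured by HTRF Transcreener (665/615 nm ratio) after 30 min at 37 deg C with 10 uM ATP. Compounds screened at one 76 uM concentration against 40 or 20 nM TRiC in Tris pH 7.4/KCl/MgCl2/DTT buffer.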
# A-T KAP1 phos: qHTS Assay for Identifying a Potential Treatment of Ataxia-Telangiectasia; F2112 A-T fibroblasts, KAP-1 phosphorylation AlphaLISA; neocarzinostatin DNA damage 30 min before lysis; Potency, µM (titrated, usually from 57.5 µM), without a hit: at the highest dose activation, usual class: activators; actives 0.19% (n = 320,000); also: potency is read from the fitted curve at half-maximal effect; % of control where 0% means no effect; nearly all actives have a fitted effect of over 45% in size
#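 hTERT-immortalized A-T patient fibroblasts (F2112), 500 cells/well in OPTI-MEM, 1% FBS, got compounds for 60 min, then NCS for 30 min at 37C. Lysates were then assayed for phospho-KAP-1 by AlphaLISA (anti-pKAP1 donor, anti-KAP1 acceptor beads), 6 hr at 25C.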
# TCR activator: Activators of T cell receptors: qHTS campaign. primary human leukocytes, anti-CD3, IL-2 HTRF, 48 h. Potency, µM (top dose mostly 9.22 µM), without a hit: at the top dose activation of IL-2 secretion, most hits filed as activators. 330,000 tested, under 10 active. AID 504894, 2011; also: % of control where 0% means no effect
#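 Readout: HTRF IL-2, Eu-cryptate/d2 antibody pair, 320nm excitation, 665nm emission. Stimulus: a-CD3 beads, no co-stimulation. Cells: primary human leukocytes. Exposure: 48 hr with compound.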
# A549 viability: Nrf2 qHTS screen for inhibitors: counterscreen for cytotoxicity. Potency, µM (series often up to 46 µM), without a hit: at the highest dose activity change, negative = cytotoxicity, usual class: inhibitors. AID 504648, 2011. actives 0.16% (n = 390,000). A549 ARE-Fluc cells, CellTiter-Fluor viability, 18-24 h; also: potency is read from the fitted curve at half-maximal effect; % is scaled to controls: 0 for no effect and ±100 for the full control effect
#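 A549 ARE_Fluc cells in 5% FBS OPTI-MEM were exposed to compounds in concentration-response for 18-24 h at 37 deg C. Viability was read by CellTiter-Fluor fluorescence (Ex 405/Em 525) after 30 min, before the luciferase read.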
# Nrf2 block: Nrf2 qHTS screen for inhibitors. A549 ARE-Fluc reporter, luciferase luminescence, 18-24 h. Potency, µM (highest dose often 46 µM), for the others: at the highest dose activity change, negative = inhibition, hits mostly inhibitors. actives 2.1% (n = 360,000); also: potency is read from the fitted curve at half-maximal effect; % is scaled to controls: 0 for no effect and ±100 for the full control effect; nearly all actives have a fitted effect of over 60% in size
#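 Reporter: ARE-Fluc in A549. Exposure: 18-24 h, 37 °C, 5% CO2, 5% FBS OPTI-MEM. Readouts: fluorescent cytotoxicity (CellTiter-Fluor), then luminescent Nrf2 signal after BugLite.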
# Nrf2 ARE act: qHTS of Nrf2 Activators; AREc32 ARE-luciferase reporter (MCF7-derived line), luminescence, 24 h; Potency, µM (top dose mostly 46.1 µM), for the others: top-dose activation, actives largely listed as activators; actives 0.31% (n = 410,000); also: potency is read from the fitted curve at half-maximal effect; % of control where 0% means no effect; nearly all actives have a fitted effect of over 65% in size
#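 Nrf2 activation is followed as ARE-luciferase induction in the AREc32 line after one day of compound treatment; luminescence is read with Steady-Glo.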
# An asterisk follows results filed as active; ? = inconclusive; / = no result given; ! = not confirmed by another sample; [ ] = another dose, or the depositor's remark. Unless noted, calls follow the shape of the dose curve; as a rule, active = well fitted curve in the direction sought with a large enough effect; inconclusive = small, poorly fitted or top-dose-only effect, or another doubt; inactive = no such curve, though single readings can be large; an effect the other way counts as inactive or inconclusive.
SMILES,CCT chaperon mod,A-T KAP1 phos,TCR activator,A549 viability,Nrf2 block,Nrf2 ARE act
COc1cc(-c2nnc(NC(=O)CCS(=O)(=O)c3ccccc3)o2)cc(OC)c1OC,-4.0,-9.1%,/,-26.3%,3.6%,11.2µM*
CC(=O)C1CCC2C3CCC4=CC(=O)CC[C@]4(C)[C@@]3(F)C(O)C[C@]12C (stereo not given in full),-4.6,1.5%,-1.8%,-3.6%,2.91µM*,-0.3%
CC[C@]12c3[nH]c4ccc(OC)cc4c3CCN1C(=O)C(CC(=O)NCC13CC4CC(CC(C4)C1)C3)C[C@@H]2C(=O)N1CCN(C(=O)C2CC2)CC1 (stereo not given in full),-0.9,-13.5%,-5.9%[46.1 µM],?,?,7.1%
CCC(=O)N1CCc2cc(S(=O)(=O)Nc3ccc4c(c3)OCCO4)ccc21,-1.8,1.4%,0.8%,-17.4%,20.6µM*,0.5%
N#Cc1c(C(F)(F)F)cc(-c2ccc(F)cc2)[nH]c1=O,-1.2,18.1%,-8.6%,-8.5%,?,0.1%
CCOc1ccccc1OCC(=O)OCC(=O)c1c(N)n(CC(C)C)c(=O)n(C)c1=O,1.7,14.6%,/,-1.2%,?,2.7%
COc1ccccc1NS(=O)(=O)c1cccc(NC(=O)c2cc3ccccc3oc2=O)c1,-0.2,4.9%,-0.6%,-0.7%,0.0%,7.7%
Cc1ccc2c(c1)N(C)/C(=C/c1cccc[n+]1C)S2,0.0,0.0%,5.0%,?,6.51µM*,0.1%
O=C(O)CCC(=O)Nc1sc2c(c1C(=O)Nc1ccccc1)CCCCC2,0.0,-6.8%,5.7%,-0.9%,13.7%,14.1µM*!
Cc1ccc(NC(=O)c2ccccc2OCC(=O)Nc2ccccc2F)cc1S(=O)(=O)N(C)C,0.9,-6.9%,6.6%,-1.2%,?,-0.8%
COc1ccc(Cl)cc1NC(=O)CSC1=NN2CCCC(=O)N=C2S1,1.3,3.8%,2.7%,-12.7%,23.1µM*,1.7%
CCCOC(=O)c1c(NC(=O)C(C)Sc2nc(-c3ccccc3)cc(C(F)(F)F)n2)sc(C(=O)N(C)C)c1C (stereo not given),/,/,/,-21.7%,20.6µM*,3.4%
Cn1cnc(S(=O)(=O)N2CCCC(C(=O)Nc3ccc(OC(F)(F)F)cc3)C2)c1 (stereo not given),/,/,/,-5.6%,/,0.7%
CC(C)[C@H](NC(=O)c1ccc([N+](=O)[O-])cc1Cl)C(=O)N1CCN(C/C=C/c2ccccc2)CC1,1.7,2.9%,-8.1%,?,23.1µM*,6.0%
O=[N+]([O-])c1cccc(S(=O)(=O)NCc2ccncc2)c1,0.0,0.5%,-5.8%,?,7.31µM*,-0.4%
Cc1ccc(CSCC(=O)Nc2cc(S(=O)(=O)N3CCOCC3)ccc2OC(C)C)cc1,-4.5,-4.5%,2.4%,1.3%,-13.3%,3.0%
O=C(Nc1ccc(F)cc1)c1cccnc1NCCc1ccccc1,0.7,5.2%,-7.6%[46.1 µM],-4.4%,?,0.1%
Cc1ccc(NC(=O)CSc2nnc(CCCCCNC(=O)OC(C)(C)C)o2)c(C)c1,-3.4,1.1%,-11.3%[46.1 µM],-14.2%,16.4µM*,-0.7%
Cc1nc2ccc(S(=O)(=O)Nc3cccc(-c4nc5cccnc5s4)c3C)cc2s1,-1.2,-4.6%,4.8%,-9.4%,23.1µM*,-2.7%
Cc1cccc(Nc2nc(N)c([N+](=O)[O-])c(N3CC(C)CC(C)C3)n2)c1 (stereo not given),0.1,7.6%,-5.6%[46.1 µM],20.6µM*,16.4µM*,-1.8%
COc1ccc(N=Nc2ccc(O)c3ncccc23)cc1,1.1,-81.8%,13.3%,?,11.6µM*,?
CSc1cccc(NC(=S)N2CCCN(Cc3ccccc3F)C2)c1,2.4,-0.9%,5.7%,0.3%,0.2%,0.9%
COC(=O)c1sccc1NC(=O)c1cccc(Cl)c1,-0.9,/,-6.6%,3.5%,4.6%,8.91µM*
Cc1ccc(NC2=C/C(=N\S(=O)(=O)c3cccs3)c3ccccc3C2=O)c(C)c1,-4.1,-2.5%,2.0%[46.1 µM],18.4µM*,?,-2.3%
COc1cccc(NC(=O)C2CCN(c3nnc(-n4c(C)ccc4C)s3)CC2)c1,/,/,/,-0.1%,-12.5%,15.5%
SMILES,CCT chaperon mod,A-T KAP1 phos,TCR activator,A549 viability,Nrf2 block,Nrf2 ARE act
COC(=O)c1sccc1NC(=O)c1ccc(C)cc1,-0.7,-4.4%,0.2%,8.5%,?,32.0%
CCOC(=O)N1CCC(N2C(=O)c3ccccc3C2Nc2ccc3c(C)cc(=O)oc3c2)CC1 (stereo not given),-1.1,39.8µM*,-0.7%[46.1 µM],-10.0%,?,0.8%
Cc1nc(NC(=O)COC(=O)CNC(=O)c2ccco2)c(Cl)cc1Cl,-2.5,4.5%,-2.5%,2.4%,10.4%,0.1%
Cc1ccc(S(=O)(=O)Nc2cc3c(cc2NCc2ccccc2)n(C)c(=O)n3C)cc1,/,/,/,-15.7%,?,?
COC(=O)c1ccc2c(c1)C(C)(C)C(/C=C/c1ccc(OC)c(OC)c1OC)=[N+]2C,-2.1,-5.2%,1.9%,?,16.4µM*,-3.3%
Cc1ccc(C(=O)Nc2ccc(NC(=O)c3cccs3)cc2)cc1C,/,/,/,-14.0%,?,-0.4%
O=S(=O)(Nc1ccc(Cl)nn1)c1ccccc1,-0.6,-1.1%,0.7%,-1.4%,-4.2%,-0.4%
COc1cc(C(=O)N2CCN(c3ncnc4sc(C)c(C)c34)CC2)cc(OC)c1OC,-1.2,2.7%,0.8%,?,10.3µM*,0.2%
Cc1ccc([N+](=O)[O-])c(C(=O)N/N=C/c2cccs2)c1,0.2,4.6%,6.6%,-2.8%,9.2µM*,0.5%
CCc1ccc(N2C(=O)CS(=O)(=O)C23C(=O)N(Cc2ccccc2F)c2ccccc23)cc1 (stereo not given),/,/,/,0.0%,28.2%,0.1%
COc1ccc(-c2n(CC(=O)OC3CC(C)CCC3C(C)C)c3ccccc3[n+]2C)cc1 (stereo not given),2.2,-5.7%,-4.0%,?,20.6µM*,-2.3%
Cn1c(=O)c2cc(C(=O)NC3CCCCCC3)sc2c2ccccc21,/,/,/,?,18.4µM*,8.2%
Nc1ccccc1SC1CC(=O)N(c2ccc(Cl)c(Cl)c2)C1=O (stereo not given),0.5,-2.3%,3.8%,-9.2%,-26.5%,3.3%
CN(CC(=O)Nc1ccc2c(c1)OCCO2)S(=O)(=O)c1ccc(F)cc1,1.4,1.5%,-0.3%,0.3%,?,0.2%
O=C(O)c1ccccc1C(=O)c1ccc(N2CCCC2)c([N+](=O)[O-])c1,1.2,-1.3%,-7.6%,-15.6%,-1.1%,0.2%
O=C(Nc1ccc(-n2cc(Cl)cn2)cc1)c1ccncc1,-2.0,-3.4%,/,1.2%,-21.6%,2.9%
